Sampled rows, rich in hits. Any-hit rate of the full collection: about 3.5%.
Sm TGR block – blocks Schistosoma mansoni thioredoxin glutathione reductase | purified TGR, DTNB reduction, TNB absorbance 405 nm | Q962Y6 | actives 3% (n = 360,000) | AID 485364 | Potency, µM (doses to about 114 µM), inactives show at the highest dose activity change, negative = inhibition, actives largely listed as inhibitors; note: % is set by controls: 0 for no effect and ±100 for the full control effect; nearly all actives have a fitted effect of over 60% in size
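First, TGR (20 nM dispensed) and NADPH were mixed with compound. Second, a 15 min room-temperature incubation followed. Third, further NADPH and then DTNB were added to start the reaction. Finally, TNB absorbance was monitored kinetically.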
LmPK inhibitor – blocks Leishmania mexicana pyruvate kinase activity | Potency, µM (series often up to 57.5 µM), inactives show at the top dose activity change, negative = inhibition, hits mostly inhibitors | purified LmPK, Kinase-Glo ATP luminescence, 1 h | Q27686 | actives 0.37% (n = 290,000); note: % is set by controls: 0 for no effect and ±100 for the full control effect
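0.1 nM LmPK, 0.5 mM PEP, 0.1 mM ADP; 50 mM imidazole pH 7.2, 7 mM MgCl2, 50 mM KCl; 1 h RT. Kinase-Glo luminescence readout, normalized to no-enzyme (full inhibition) and uninhibited wells.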
RE007 growth inh – less growth of the S. pombe RE007 Vpr strain; Potency, µM (titrated, usually from 92.2 µM), for the others: top-dose activity change, negative = less growth, hits mostly inhibitors; actives 0.21% (n = 360,000); S. pombe RE007 Vpr strain, BacTiter-Glo ATP luminescence, 24 h; active = well fitted falling curve with a large enough effect; inconclusive = small, poorly fitted or top-dose-only effect; inactive = no such curve, though single readings can be large or run the other way; note: % is set by controls: 0 for no effect and ±100 for the full control effect; nearly all actives have a fitted effect of over 50% in size
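Fission yeast RE007 carrying one integrated HIV-1 vpr copy, seeded at OD 0.01 in PMG+AL medium with 23 nL pinned compound. Grown 24 h at 30 degrees; viability read by BacTiter-Glo luminescence after 5 min.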
TbPYK inhibitor – inhibitors of Trypanosoma brucei pyruvate kinase | TbPYK enzyme, Kinase-Glo Plus ATP luminescence, 45 min | Potency, µM (doses to about 76.8 µM), for inactives: top-dose activity, negative = inhibition, actives largely listed as inhibitors | actives 0.12% (n = 410,000) | AID 624173; note: % is set by controls: 0 for no effect and ±100 for the full control effect; nearly all actives have a fitted effect of over 50% in size
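Screened from lowest to highest concentration, compounds were pinned into TbPYK/substrate mixtures, and ADP (130 uM final) was added. Plates sat at room temperature for 45 min prior to Kinase-Glo Plus detection by luminescence.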
Giardia FBPA inh – Giardia lamblia aldolase inhibition. purified Giardia FBPA. actives 0.71% (n = 290,000). Potency, µM (series often up to 59.6 µM), for inactives: at the highest dose activity, negative = inhibition, hits mostly inhibitors. A8B2U2; note: % is set by controls: 0 for no effect and ±100 for the full control effect; nearly all actives have a fitted effect of over 55% in size
Target sequence (A8B2U2 whole entry, looked up): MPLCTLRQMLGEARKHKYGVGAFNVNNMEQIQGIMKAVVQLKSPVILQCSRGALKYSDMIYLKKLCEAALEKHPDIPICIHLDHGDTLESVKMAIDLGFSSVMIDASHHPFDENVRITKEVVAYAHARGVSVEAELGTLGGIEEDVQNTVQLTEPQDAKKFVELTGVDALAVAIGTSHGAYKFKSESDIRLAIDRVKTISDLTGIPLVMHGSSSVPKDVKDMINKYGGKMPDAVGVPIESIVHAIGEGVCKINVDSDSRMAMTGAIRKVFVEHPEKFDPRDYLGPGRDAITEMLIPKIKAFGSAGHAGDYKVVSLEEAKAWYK
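40 nM FBPA preincubated 10 min at RT with compound (up to 57.5 uM final), then substrate plus GAPDH/TPI/NAD/arsenate coupling and diaphorase/resazurin added. Fluorescence read after 20 min at RT, 525/598 nm.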
NS1 inh – blocks influenza NS1 protein function. Potency, µM (highest dose often 46.1 µM), without a hit: at the highest dose activity, positive = more growth. actives 0.4% (n = 270,000). AID 2326; calls by dose curve; note: actives are rising curves; nearly all actives have a fitted effect of over 50% in size
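A cell-based growth assay was used: compounds that relieve NS1-induced slow growth of budding yeast raise OD600. Assay medium was yeast nitrogen base with ammonium sulphate and -URA supplement, pH 6.0, with 2% galactose.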
* = called active by the depositor; [ ] = dose if it differs, or a comment. Unless noted, calls come from the whole dose curve; as a rule, active = well fitted curve in the direction sought with a large enough effect; inconclusive = small, poorly fitted or top-dose-only effect, or another doubt; inactive = no such curve, though single readings can be large; an effect the other way counts as inactive or inconclusive. Potency is the fitted concentration of half-maximal effect.

Screening COc1cc(C2Nc3c(F)cccc3C3C=CCC32)cc(Br)c1OC (stereo not drawn) returned Sm TGR block 20µM*, LmPK inhibitor 4%, RE007 growth inh 0%, TbPYK inhibitor -17%, Giardia FBPA inh -24% and NS1 inh 13%.
For COc1cccc(CN2CCN(C(=O)c3cccc(F)c3)CC2)c1 the results were NS1 inh 0%.
Screening CCOc1cc(C(c2c(C)[nH][nH]c2=O)c2c(C)[nH][nH]c2=O)cc(Cl)c1O returned Sm TGR block 35µM*, LmPK inhibitor -1%, RE007 growth inh 20%, TbPYK inhibitor -5%, Giardia FBPA inh inconclusive and NS1 inh 3%.
For COc1cc2cc(C)c(SCC(=O)N3CCN(C(=O)c4ccco4)CC3)nc2cc1OC the results were Sm TGR block 18µM*, LmPK inhibitor 2%, RE007 growth inh 3%, TbPYK inhibitor -3%, Giardia FBPA inh -3% and NS1 inh 1%.
Screening CC1(C)Cc2c(C#N)c(NC3CCCCC3)nc(-c3ccco3)c2CO1 returned Sm TGR block 1.8µM*, LmPK inhibitor -13%, Giardia FBPA inh inconclusive and NS1 inh -49%.
`O=C(C1CC(=O)N(C2CCCC2)C1)N1CCN(c2ccc(F)cc2)CC1` (stereo not drawn) gave RE007 growth inh 12%, TbPYK inhibitor 0% and NS1 inh 20%.
CC(C)N1CCc2c(sc(NC(=O)CCS(=O)(=O)c3ccccc3)c2C#N)C1 was read as Sm TGR block 14µM*, LmPK inhibitor 5%, RE007 growth inh -28%, TbPYK inhibitor 0%, Giardia FBPA inh -21% and NS1 inh 16%.
COc1cc(OC)cc(-n2nnnc2SCC(=O)N2CCCC2)c1 was read as Sm TGR block -9%, LmPK inhibitor 5%, RE007 growth inh -8%, TbPYK inhibitor -4%, Giardia FBPA inh 6% and NS1 inh 1%.
`O=C1NC(=O)/C(=C\c2ccc(Br)o2)S1` gave Sm TGR block 14µM*, LmPK inhibitor 2%, TbPYK inhibitor -12%, Giardia FBPA inh -13% and NS1 inh -94%.
`COc1cc(CN2CCNC(=O)C2CC(=O)O)cc(OC)c1` (stereo not drawn) gave Sm TGR block -12%, LmPK inhibitor 15%, RE007 growth inh 1%, TbPYK inhibitor 5%, Giardia FBPA inh 1% and NS1 inh 2%.
C/C(CCC(=O)OC[C@H]1O[C@H](C#Cc2ccccc2)C=C[C@@H]1Oc1ccc(C)cc1)=N\O[C@@H](C)CN1CCCCc2nc(C)c(C)cc21 was read as Sm TGR block 35µM*, LmPK inhibitor 4%, Giardia FBPA inh -8% and NS1 inh 0%.
For COCCNC(=O)CS(=O)Cc1nc(-c2ccccc2C)oc1C (stereo not drawn) the results were Sm TGR block 40µM*, LmPK inhibitor 2%, RE007 growth inh 9%, TbPYK inhibitor -10%, Giardia FBPA inh 0% and NS1 inh 5%.
`Cc1cc(/C=C2\C(=N)N3N=C(c4ccco4)SC3=NC2=O)c(C)n1Cc1ccccc1` gave Sm TGR block inconclusive, LmPK inhibitor -1%, RE007 growth inh -15%, TbPYK inhibitor -1%, Giardia FBPA inh 3% and NS1 inh 13%.
Screening CCc1ccc(NC(=O)CCn2nc(-c3ccccc3OC)c3c(C)cc(C)nc32)cc1 returned Sm TGR block 0% and TbPYK inhibitor -4%.
Cc1ccc(CN2CCN(C3CCN(S(=O)(=O)N(C)C)CC3)C(=O)C2=O)cc1 was read as Sm TGR block -1% and TbPYK inhibitor -2%.
For CC(=O)Nc1ccc(S(=O)(=O)N2CCN(C(=O)C3COc4ccccc4O3)CC2)cc1 (stereo not drawn) the results were Sm TGR block 1%, LmPK inhibitor -5%, RE007 growth inh 1%, TbPYK inhibitor -6% and NS1 inh -18%.
Screening O=C(C1CCCN(C2CC(=O)N(c3ccc(F)cc3)C2=O)C1)N1CCCC1 (stereo not drawn) returned Sm TGR block inconclusive, LmPK inhibitor 4%, RE007 growth inh 45µM*, TbPYK inhibitor -1% and NS1 inh -32%.
Screening CC1CCCCN1S(=O)(=O)c1cc2c3c(c1)CC(=O)N3CCC2 (stereo not drawn) returned Sm TGR block 8% and TbPYK inhibitor -9%.
For COC(=O)c1cc(-c2ccc(C)o2)nc2ccccc12 the results were Sm TGR block inconclusive, LmPK inhibitor -13%, RE007 growth inh 11µM*, TbPYK inhibitor 22µM*, Giardia FBPA inh -15% and NS1 inh -43%.
Screening O=c1cc(O)n(C2CCCCCC2)c(=O)[nH]1 returned Sm TGR block inconclusive, LmPK inhibitor 6%, RE007 growth inh 17%, TbPYK inhibitor -3%, Giardia FBPA inh -10% and NS1 inh 12%.
Screening NC(=O)c1c(NC(=O)CS(=O)(=O)c2ccc(Cl)cc2)sc2c1CCCCC2 returned Sm TGR block 1% and TbPYK inhibitor 7%[15.4 µM].
For COc1ccccc1C=NN1C(=O)CSC1=S the results were RE007 growth inh -7% and TbPYK inhibitor 0%.
`O=c1oc2c(CN3CCOCC3)c(O)ccc2c2ccccc12` gave Sm TGR block 0%, LmPK inhibitor 0%, RE007 growth inh -1%, TbPYK inhibitor 1%, Giardia FBPA inh -5% and NS1 inh -8%.
For O=C(CCN1CCN(c2ccccc2F)CC1)Nc1ccc2c(c1)OCO2 the results were Sm TGR block -24%, LmPK inhibitor 3%, RE007 growth inh -2%, TbPYK inhibitor 3%, Giardia FBPA inh -2% and NS1 inh -4%.
For CCOc1ccc(CCNC(=O)c2cc(Nc3ccc(C)cc3C)nc3ccccc23)cc1OCC the results were Sm TGR block 6% and TbPYK inhibitor 2%.
CC(=O)n1cc([C@@H]2C=C(C(=O)N3CCN(Cc4ccccc4)CC3)O[C@H](OCc3ccc(CO)cc3)C2)c2ccccc21 was read as Sm TGR block 25µM*, LmPK inhibitor 3%, RE007 growth inh -11%, TbPYK inhibitor 2%, Giardia FBPA inh -24% and NS1 inh -2%.
`COc1ccc(N(Cc2cc(=O)[nH]c3ccccc23)C(=O)c2ccco2)cc1` gave Sm TGR block 32µM*, LmPK inhibitor -1%, RE007 growth inh 0%, TbPYK inhibitor 5%, Giardia FBPA inh -3% and NS1 inh 0%.
Screening CC(C)c1ccc(NC(=O)C2Cc3ccccc3N2C(=O)c2ccccc2)cc1 (stereo not drawn) returned Sm TGR block 22% and TbPYK inhibitor 4%.
For CCSc1nc(-c2ccco2)ccc1C#N the results were Sm TGR block 11µM*, LmPK inhibitor 1%, RE007 growth inh 8%, TbPYK inhibitor inconclusive, Giardia FBPA inh -1% and NS1 inh -46%.
`COc1cc(NS(=O)(=O)c2ccc(NC(=O)c3ccccc3C(=O)O)cc2)nc(OC)n1` gave Sm TGR block -4% and TbPYK inhibitor -3%.
Screening CCCCOc1cccc(C(=O)N(Cc2sccc2C)C2CCS(=O)(=O)C2)c1 (stereo not drawn) returned Sm TGR block 3% and TbPYK inhibitor 3%.
For CCCS(=O)(=O)c1c(S(=O)(=O)CCC)c2c(C)cccn2c1C(N)=O the results were Sm TGR block -27%, LmPK inhibitor -1%, RE007 growth inh 3%, TbPYK inhibitor -9%, Giardia FBPA inh 0% and NS1 inh 6%.

Source: PubChem BioAssay
